N-glyco inh: N-linked glycosylation inhibition; D54 ERlucT glycosylation luciferase reporter, 24 h; percent of 100 nM tunicamycin response; reporter increase, % at 12.5 µM; actives 0.23% (n = 360,000); AID 588692;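 active means mean luciferase reporter signal, scaled so untreated is 0 and the glycosylation-blocking control 100, at or above a set limit in every replicate; inconclusive means mean reaches the limit but not every replicate does; inactive means mean below the limit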;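 further: luciferase carries N-glycosylation sites so blocking glycosylation raises the light; 0% = median of neutral control wells and 100% = median of 100 nM tunicamycin wells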
Vif inh: inhibitors of HIV Vif | inhibition, % at 7.49 µM | actives 0.35% (n = 340,000) | AID 602346 | HEK293T cells, Vif self-association by quenched fluorescence, imaging, 24 h; in the data active means inhibition above about 50%, passing the limit was not always enough; inconclusive means no clear call, values can overlap the other calls; inactive means below about 31%
esBAF inh: SWI/SNF esBAF complex inhibition | mouse ES cells, Bmi1-luciferase knock-in reporter, 24 h; 100% = twice the neutral-well signal | reporter increase, % at 12.5 µM | actives 2% (n = 350,000); in the data active means activation above about 40%; inconclusive means no clear call, values can overlap the other calls;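 further: 0% = median of the plate's neutral control wells and 100% = double that signal; a rise in the Bmi1 reporter signal indicates esBAF inhibition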
MITF act: increases MITF-driven TRPM1 promoter luciferase signal; SK-MEL-5 TRPM1-promoter luciferase, 24 h; % of positive control, neutral wells = 0; activation, % at 12.5 µM; actives 0.75% (n = 300,000); AID 588334;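 active means mean activation of at least 80% with every replicate also reaching 80%; inconclusive means mean reaches 80% but some replicate falls short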;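 further: 0% = neutral control wells and 100% = parthenolide positive control wells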
Wnt bcat act: activators of Wnt/beta-catenin signaling | Wnt/beta-catenin reporter cell assay, activator, plate reader | activation, % at 9.35 µM | actives 1.2% (n = 300,000); in the data active means activation above about 30%, passing the limit was not always enough; inconclusive means no clear call, values can overlap the other calls;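 further: 0% = neutral control wells and 100% = positive control wells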
PfHsp90 set2: reduces growth (ATP signal) of yeast expressing P. falciparum Hsp90. S. cerevisiae expressing PfHsp90, BacTiter-Glo ATP, 48 h; yeast lacking PDR1 and PDR3 efflux regulators. inhibition, % at 9.4 µM. actives 0.32% (n = 310,000);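 active means every replicate shows inhibition above about 80%, whatever the replicate mean, limit read from the data; inconclusive means mean inhibition reaches the set limit but some replicate falls short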;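 further: 0% = DMSO neutral controls and 100% = 20 µM radicicol positive controls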
* = called active by the depositor; ? = inconclusive; · = not tested or not shown; + = active, no number. Most compounds without a hit are left out; they make up all but 3% or so of the library.

SMILES	N-glyco inh	Vif inh	esBAF inh	MITF act	Wnt bcat act	PfHsp90 set2
CN(C)c1ccc(NC(=O)c2sc(SCC(=O)Nc3nccs3)nc2N)cc1	-10.0	-7.2	52.6*	11.9	47.3*	·
Nc1[nH]n(-c2ccccc2)c(=O)c1N=Nc1ccccc1[N+](=O)[O-]	-1.8	4.5	·	128.0*	60.6*	-7.8
CC(C)OCCCNS(=O)(=O)c1ccc2c(c1)oc(=O)n2C	3.4	1.3	0.2	-4.9	2.7	13.6
C/C(=N\NC(=O)c1ccc(Cl)cc1)c1cccs1	-12.3	12.0	-8.6	45.7	25.6	-19.0
Cc1ccc(NC(=O)CS(=O)CC(=O)NCC2CCCO2)cc1 (stereo not given)	-1.1	7.8	-3.7	·	-4.2	·
CCOc1ccc(CN(C(=O)c2cc3ccccc3oc2=O)C2CCS(=O)(=O)C2)cc1 (stereo not given)	-0.8	11.6	76.4*	45.6	2.9	8.1
N/C(Cc1ccc(Cl)cc1Cl)=N\OC(=O)Cc1cccs1	-0.5	·	25.7	4.2	11.9	-61.8
O=C(NCc1ccc(F)cc1)c1cc(C2CCCCN2C(=O)OCCF)on1 (stereo not given)	3.2	66.7*	-0.4	·	-2.5	·
COc1cc(OC)cc(-c2cc3cc4c(cc3cn2)OCO4)c1	17.7	2.2	-15.8	31.1	·	-32.8
COc1cc2c(cc1NCc1ccc3c(c1)OCO3)oc1ccccc12	-0.5	-0.6	23.4	38.2	1.0	-2.6
N#C/C(=C\c1ccc(N2CCOCC2)o1)C(=O)NCC1CCCO1 (stereo not given)	3.6	111.2*	0.5	-7.5	-0.7	-8.6
CCCN1C[C@H](C)[C@@H](OC)CN(C)C(=O)c2ccc(NC(=O)COC)cc2OC[C@@H]1C	·	·	-0.4	·	·	·
CCc1ccc(OC(=O)Nc2ccccc2)cc1	2.4	-0.7	-4.6	92.2*	23.5	-27.4
CC(C)CCN1CN(S(=O)(=O)c2cccs2)c2nc3ccccc3nc21	-1.9	1.9	13.5	7.9	·	37.7
COc1ccc(-c2coc3cc(OC4OC(CO)C(O)C(O)C4O)cc(O)c3c2=O)cc1 (stereo not given)	-6.5	10.4	20.2	?	56.5*	·
O=C(O)c1ccccc1C=NNc1ccc([N+](=O)[O-])cn1	-0.9	4.4	1.1	1.1	2.7	-4.4
O=C(c1ccc(C(=O)N2CCOCC2)s1)N1CCOCC1	-0.6	18.7	4.0	13.6	0.2	-15.9
CC(=O)c1cccc(NC(=O)Nc2ccccc2)c1	-0.9	-9.1	22.3	38.8	6.5	13.8
Cc1ccccc1C1NC(=S)NC2=C1C(=O)CC(C)(C)C2 (stereo not given)	1.1	4.1	·	-4.2	-0.8	-12.4
O=C(Nc1ccc(Nc2ccccc2)cc1)c1ccc(Cl)cc1	-1.0	-16.6	2.5	23.7	0.2	9.9
CCCC(=O)Nc1ccc(NC(=O)c2ccco2)c(OC)c1	-0.9	·	63.3*	88.5*	15.5	-7.1
CSc1nnnn1-c1c(C)cccc1C	-1.9	50.8*	·	-16.3	0.1	7.4
COc1cccc(/C=C/C(=C2\C(=O)N(c3ccccc3)N=C2C)c2ccc(Br)cc2)c1OC	5.9	-13.9	-8.4	·	33.1*	·
O=[N+]([O-])c1ccc(Nc2c3ccccc3nc3ccccc23)cc1	2.1	-4.4	·	5.0	-1.8	-10.5
Cc1cn([C@H]2C[C@H](O)[C@@H](CNC(=O)[C@H](N)Cc3cscn3)O2)c(=O)[nH]c1=O	-1.8	-4.7	-3.9	·	1.6	·
SMILES	N-glyco inh	Vif inh	esBAF inh	MITF act	Wnt bcat act	PfHsp90 set2
O=C(/C=C1\OCc2ccccc21)c1ccccc1	·	·	·	·	45.2*	·
Cc1ccc(N=Nc2c(C)[nH]n(-c3ccccc3)c2=O)cc1Br	0.8	-3.4	-3.1	·	0.0	8.2
COc1ccc(NC(=O)c2cc(-c3ccco3)on2)c(OC)c1	0.4	12.3	7.7	1.6	-0.9	-3.4
COc1ccccc1Cc1nc(-c2cccnc2)no1	-0.4	9.6	·	·	38.4*	-6.0
N/C(=N\OC(=O)COc1ccc(Cl)cc1Cl)c1cccnc1	-2.1	18.9	56.4*	141.6*	29.7	-3.1
O=S(=O)(c1cccs1)N1CN(Cc2ccc(Cl)cc2)c2nc3ccccc3nc21	1.1	1.3	54.4*	3.4	·	-13.4
COc1cccc(-c2ccc([C@H]3[C@@H](CO)N4CCCCN(CC5CC5)C[C@H]34)cc2)c1	·	·	4.2	·	·	·
Cc1ccc(-c2nn(-c3ccccc3)cc2CO)cc1	3.2	-4.2	90.1*	69.2	13.9	-7.6
Cn1cccc1C(=O)C(=O)Nc1ccc(Cl)cc1	-6.7	6.1	13.1	·	9.5	-1.5
Cc1ccc(NC(=O)CCC(=O)NNC(=O)C(C)(C)C)c(C)c1	1.9	-7.6	·	5.5	39.9*	13.9
O=[N+]([O-])c1ccc(Nc2ccc3ccccc3c2)nc1	-3.2	-10.4	95.6*	79.5	-0.4	-34.5
CCOc1cccc(C(=O)Nc2ccc(NC(=O)c3cc4ccccc4o3)c(OC)c2)c1	6.9	71.2*	-3.4	·	-3.0	-0.9
O=C(c1cc(-c2ccc(Cl)cc2Cl)on1)N1CCCCCC1	-11.8	-14.8	-8.2	41.7	32.8*	22.8
C#Cc1cccc(NC(=O)c2ccc(Cl)cc2Cl)c1	-3.1	0.7	52.6*	93.7*	22.2	15.8
CCOC(=O)c1cnc2c(-c3ccccc3)cnn2c1C	-6.5	1.7	·	73.0	56.3*	-6.6
O=C(NCc1ccc(Cl)cc1)N1CCOCC1	1.1	50.4*	1.1	-0.3	0.4	-56.3
CCOCCCNC(=O)c1c(C)c(C(=O)OCC)n(C)c1C	1.8	7.5	-0.6	2.5	·	·
Cc1ccccc1NCc1nc2ccccc2n1C	-9.5	-3.7	?	·	14.4	-3.7
CCCN(C)C[C@@H]1Oc2cc(C#CC3CC3)ccc2S(=O)(=O)N([C@H](C)CO)C[C@@H]1C	·	·	-5.6	·	·	·
CCOC1=CC(=O)N(Cc2ccccc2)C1	-1.9	-2.8	·	·	0.5	3.0
N#Cc1ccc(COC(=O)CSc2nnc(N)s2)cc1	1.8	-13.1	·	4.7	-1.2	1.6
C=CCNc1sc(C(=O)c2ccccc2)c(N)c1C#N	-6.5	-0.4	·	-0.6	·	3.8
Cc1cccc(C(=O)OCC(=O)c2c(C)[nH]c3ccccc23)c1O	-0.6	-18.0	72.8*	81.6*	37.1*	22.7
N#C/C(=C\c1ccc([N+](=O)[O-])cc1)c1ccccn1	14.1	-0.3	·	43.7	39.5*	-85.0

Assay outcomes (PubChem)
